Data reported in PubChem BioAssay.
Values without a mark were called inactive. Calls of active or inactive are those of the source. Unless noted, no stated cut-off is given here; in the data, active means inhibition above about 33%; inactive means the rest.

Tests used:
[1] = StAR promoter reporter inhibitors, counter-screen for LRH-1 inverse agonist project, cell-based, luminescence, high throughput (AID 651611; in the data active means inhibition above about 28%); settings: StAR promoter luciferase reporter counterscreen, at 3.6 µM, stronger effect = higher value
[2] = biological target: Nuclear receptor subfamily 5 group A member 2 (Homo sapiens) (UniProt O00482); assay: LRH-1 (NR5A2) inverse agonists, retest, confirmation, cell-based, luminescence (AID 651613; in the data active means inhibition above about 42%;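 further: HEK293T cells co-transfected with LRH-1 and StAR promoter luciferase reporter; 0% = vehicle wells and 100% = parental cells lacking receptor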); settings: cell-based LRH-1 luciferase reporter, inverse agonism; at 3.6 µM; stronger effect = higher value
[3] = biological target: Steroidogenic factor 1 (Homo sapiens) (UniProt Q13285); assay: SF1 (NR5A1) inverse agonists, counter-screen for LRH-1 inverse agonist project, cell-based, luminescence, high throughput (AID 651614; in the data active means inhibition above about 44%;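 further: cells cotransfected with StAR promoter reporter and SF1 expression vector; 0% = vehicle on cells with receptor and 100% = vehicle on cells lacking receptor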); settings: cell-based SF1 luciferase reporter, at 3.6 µM, stronger effect = higher value
[4] = VP16 transactivation reporter inhibitors, counter-screen for LRH-1 inverse agonist project, cell-based, luminescence, high throughput (AID 651615); settings: Gal4-VP16 luciferase reporter cells, at 3.6 µM, stronger effect = higher value

Steroidogenic factor 1 (Homo sapiens), sequence (Q13285 whole entry, looked up, the tested form may be a part): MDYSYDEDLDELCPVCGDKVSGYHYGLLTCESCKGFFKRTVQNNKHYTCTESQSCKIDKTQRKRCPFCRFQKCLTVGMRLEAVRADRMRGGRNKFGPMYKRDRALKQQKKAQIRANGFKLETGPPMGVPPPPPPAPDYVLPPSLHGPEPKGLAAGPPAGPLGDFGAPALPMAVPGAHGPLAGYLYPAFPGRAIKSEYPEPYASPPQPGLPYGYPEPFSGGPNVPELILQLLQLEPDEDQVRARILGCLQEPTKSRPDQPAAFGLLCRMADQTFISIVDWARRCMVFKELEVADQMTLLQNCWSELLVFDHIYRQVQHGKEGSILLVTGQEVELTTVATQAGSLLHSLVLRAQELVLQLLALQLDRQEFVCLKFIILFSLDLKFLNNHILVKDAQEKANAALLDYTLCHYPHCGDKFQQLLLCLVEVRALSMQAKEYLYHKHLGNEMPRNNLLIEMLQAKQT
Nuclear receptor subfamily 5 group A member 2 (Homo sapiens), sequence (O00482 whole entry, looked up): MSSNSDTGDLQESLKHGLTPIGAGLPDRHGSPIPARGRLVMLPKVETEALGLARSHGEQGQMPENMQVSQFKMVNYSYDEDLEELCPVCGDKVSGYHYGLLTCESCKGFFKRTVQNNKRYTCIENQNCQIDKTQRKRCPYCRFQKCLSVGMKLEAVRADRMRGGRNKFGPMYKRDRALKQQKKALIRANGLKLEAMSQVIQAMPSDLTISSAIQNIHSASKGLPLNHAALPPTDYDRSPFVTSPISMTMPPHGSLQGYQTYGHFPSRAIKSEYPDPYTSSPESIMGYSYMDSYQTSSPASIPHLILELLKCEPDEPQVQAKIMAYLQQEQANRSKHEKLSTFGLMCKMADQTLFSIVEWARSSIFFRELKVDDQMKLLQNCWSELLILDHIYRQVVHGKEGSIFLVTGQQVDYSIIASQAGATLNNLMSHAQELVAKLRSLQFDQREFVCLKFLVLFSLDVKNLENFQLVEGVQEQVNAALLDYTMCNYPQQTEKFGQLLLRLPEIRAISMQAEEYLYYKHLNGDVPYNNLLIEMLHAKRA

Compound: COC(=O)c1cc2c(-c3ccccc3)cc3ccccn3c-2c1C(=O)OC
- inhibition [1]: 11.5%
- inhibition [2]: 62.3% (active)
- inhibition [3]: 54.5% (active)
- inhibition [4]: 0.7%

Compound: COc1ccc(S(=O)(=O)N2CCOCC2)cc1N=Nc1sc(N)nc1-c1ccccc1
- inhibition [1]: 36.4% (active)
- inhibition [2]: 60.7% (active)
- inhibition [3]: 66.3% (active)
- inhibition [4]: -3.07%

Compound: COC(=O)c1cc2occc2n1CC(=O)Nc1ccc(C)cc1C
- inhibition [1]: 13.8%
- inhibition [2]: 66.8% (active)
- inhibition [3]: 51.6% (active)
- inhibition [4]: 1.15%

Compound: COc1cc2c(cc1OC)CN(C(=O)CN1CCN(S(=O)(=O)c3ccc(C)c(C)c3)CC1)CC2
- inhibition [1]: 19.9%
- inhibition [2]: 49.3% (active)
- inhibition [3]: 45% (active)
- inhibition [4]: 16.1%

Compound: CC(=O)N1CCN(c2ccc(NCc3ccc(C)cc3)cc2)CC1
- inhibition [1]: 1.04%
- inhibition [2]: 34.2%
- inhibition [3]: 33.7%
- inhibition [4]: 1.11%

Compound: N#CC1=C(N)C(C#N)(C#N)[C@H](c2c(F)cccc2F)[C@H]2CC3(CC=C12)OCCO3
- inhibition [1]: 16.1%
- inhibition [2]: 60.9% (active)
- inhibition [3]: 54% (active)
- inhibition [4]: 17.2%

Compound: COc1ccc(/C=N/NC(=O)c2[nH]c3ccc(Br)cc3c2-c2ccccc2)cc1
- inhibition [1]: 62.3% (active)
- inhibition [2]: 42.6% (active)
- inhibition [3]: 50.7% (active)
- inhibition [4]: 32.6% (active)

Compound: C#Cc1cc(N2CCN(C(=O)c3ccoc3)CC2)n2nc(-c3cccc(Cl)c3)cc2n1
- inhibition [1]: 49% (active)
- inhibition [2]: 55.6% (active)
- inhibition [3]: 62.4% (active)
- inhibition [4]: 23.7%

Compound: c1csc(CCNc2ncnc3sc4c(c23)CCC4)c1
- inhibition [1]: 10.5%
- inhibition [2]: 63.7% (active)
- inhibition [3]: 60.7% (active)
- inhibition [4]: 48.9% (active)

Compound: CCOc1ccc(C(C)=O)cc1COC(=O)c1cc([N+](=O)[O-])ccc1N1CCOCC1
- inhibition [1]: 15.1%
- inhibition [2]: 58.2% (active)
- inhibition [3]: 55.5% (active)
- inhibition [4]: 7.41%

Compound: CCN1C(=O)c2cccc3c(NC(=O)c4ccc(S(=O)(=O)N5CCOCC5)cc4)ccc1c23
- inhibition [1]: 40.3% (active)
- inhibition [2]: 62% (active)
- inhibition [3]: 62.7% (active)
- inhibition [4]: -60.9%

Compound: CCN(CC)c1ccc(C2=NNC(=O)CC2C)cc1[N+](=O)[O-] (stereo not drawn)
- inhibition [1]: -14.3%
- inhibition [2]: 17%
- inhibition [3]: 21.7%
- inhibition [4]: -1.3%

Compound: Cc1cc(Br)ccc1NC(=O)CSc1nnc(CN2CCOCC2)n1C
- inhibition [1]: 15.4%
- inhibition [2]: 47.8% (active)
- inhibition [3]: 42.5%
- inhibition [4]: 0.09%

Compound: COc1ccc(/C=C/C(=O)c2cc(F)ccc2OC(=O)c2ccccc2C)cc1OC
- inhibition [1]: 52.9% (active)
- inhibition [2]: 41.1%
- inhibition [3]: 44.9% (active)
- inhibition [4]: 40.4% (active)

Compound: COc1cc(-c2cc(NC=O)c3ncc(-c4ccc(C(C)=O)cc4)n3c2)ccc1O
- inhibition [1]: 56.8% (active)
- inhibition [2]: 64.4% (active)
- inhibition [3]: 60.6% (active)
- inhibition [4]: -49.1%

Compound: CN1CCN(c2nc(-c3ccccc3O)nc3ccccc23)CC1
- inhibition [1]: 5.26%
- inhibition [2]: 42% (active)
- inhibition [3]: 26.3%
- inhibition [4]: 39.5% (active)

Compound: COCc1cc(C)n(CC(=O)Nc2ccc(N3CCOCC3)c(Cl)c2)c(=O)c1C#N
- inhibition [1]: -4.28%
- inhibition [2]: 40.5%
- inhibition [3]: 40.9%
- inhibition [4]: 6.57%

Compound: COc1ccc(/C=N/NC(=O)c2ccc(NC(=O)c3cccc([N+](=O)[O-])c3)cc2)c(OC)c1
- inhibition [1]: 13.1%
- inhibition [2]: 53.6% (active)
- inhibition [3]: 46.5% (active)
- inhibition [4]: 2.35%

Compound: COc1ccc(CCNC(=O)COC(=O)c2cccn2C)cc1
- inhibition [1]: 19%
- inhibition [2]: 42.9% (active)
- inhibition [3]: 46.3% (active)
- inhibition [4]: -13.7%

Compound: O=C(Cc1cccs1)N/N=C\c1ccc([N+](=O)[O-])s1
- inhibition [1]: 12.1%
- inhibition [2]: 64.9% (active)
- inhibition [3]: 56.4% (active)
- inhibition [4]: 12.6%

Compound: CC(=O)Nc1ccc(NC(=O)CSc2nnc(NC(=O)C3CC3)s2)cc1
- inhibition [1]: 1.23%
- inhibition [2]: 49.6% (active)
- inhibition [3]: 48.2% (active)
- inhibition [4]: -1.05%

Compound: O=C(c1ccco1)N1CCN(C(=O)c2ccc(COc3ccc(Cl)cc3Cl)o2)CC1
- inhibition [1]: 5.02%
- inhibition [2]: 49% (active)
- inhibition [3]: 46.2% (active)
- inhibition [4]: -11.1%

Compound: COc1ccc(C2=Nn3c(nnc3-c3ccccc3F)SC2)cc1OC1CCOC1 (stereo not drawn)
- inhibition [1]: 56.2% (active)
- inhibition [2]: 75% (active)
- inhibition [3]: 78.2% (active)
- inhibition [4]: -40.3%

Compound: O=C(Nc1ccc(F)cc1)c1oc2ccccc2c1NC(=O)C1CC1
- inhibition [1]: 24.4%
- inhibition [2]: 50.9% (active)
- inhibition [3]: 62.2% (active)
- inhibition [4]: 3.97%

Compound: c1ccc(C2=Nn3c(nnc3-c3n[nH]c4c3CCC4)SC2)cc1
- inhibition [1]: 47.6% (active)
- inhibition [2]: 50.8% (active)
- inhibition [3]: 40.7%
- inhibition [4]: -147%

Compound: COc1ccc(-n2c(SCC(=O)NCc3ccco3)nc3sc4c(c3c2=O)CCN(C)C4)cc1
- inhibition [1]: -6.62%
- inhibition [2]: -2.89%
- inhibition [3]: 11%
- inhibition [4]: -5.24%

Compound: O=C(Nc1cc(Cl)ccc1-n1cncn1)c1ccc([N+](=O)[O-])s1
- inhibition [1]: 23.2%
- inhibition [2]: 68.4% (active)
- inhibition [3]: 69.2% (active)
- inhibition [4]: -10.3%

Compound: COc1ccc(CCNC(=O)COC(=O)Cc2ccccc2[N+](=O)[O-])cc1
- inhibition [1]: 8.86%
- inhibition [2]: 65.5% (active)
- inhibition [3]: 61.4% (active)
- inhibition [4]: -6.51%

Compound: COc1ccc(NC(=O)CSC2=NCCN2)cc1
- inhibition [1]: -2.78%
- inhibition [2]: 31.3%
- inhibition [3]: 15.1%
- inhibition [4]: -3.5%

Compound: COc1ccc(OC)c(NC(=S)NCc2cccnc2)c1
- inhibition [1]: 1.82%
- inhibition [2]: 35.9%
- inhibition [3]: 33.3%
- inhibition [4]: 0.37%

Compound: CCOc1ccc(NC(=O)COC(=O)C2CCC(=O)N2)c([N+](=O)[O-])c1 (stereo not drawn)
- inhibition [1]: 4.31%
- inhibition [2]: 50.5% (active)
- inhibition [3]: 43.6% (active)
- inhibition [4]: -7.9%

Compound: CN1CCN(c2ccc(S(=O)(=O)N3CCCCC3)cc2NC(=O)COc2ccc([N+](=O)[O-])cc2)CC1
- inhibition [1]: 2.36%
- inhibition [2]: 59.6% (active)
- inhibition [3]: 53.1% (active)
- inhibition [4]: 4.16%

Compound: Cc1ccc(NC(=O)CN2C(=O)NC(C)(CC(C)C)C2=O)c(Br)c1 (stereo not drawn)
- inhibition [1]: 15.9%
- inhibition [2]: 55.1% (active)
- inhibition [3]: 61.6% (active)
- inhibition [4]: -6.87%

Compound: COc1ccccc1-c1cc(NC(C)=O)c2ncc(-c3ccc(S(C)(=O)=O)cc3)n2c1
- inhibition [1]: 23.8%
- inhibition [2]: 49.3% (active)
- inhibition [3]: 48.6% (active)
- inhibition [4]: -21.1%

Compound: CCN(CC)S(=O)(=O)c1cccc(NC(=O)CNc2cccc(S(=O)(=O)N3CCCC3)c2)c1
- inhibition [1]: 26.7%
- inhibition [2]: 64.4% (active)
- inhibition [3]: 59.8% (active)
- inhibition [4]: 49.5% (active)

Compound: Cc1ccc(NC(=O)CSc2nc3ncc(Br)cc3[nH]2)cc1C
- inhibition [1]: 10.7%
- inhibition [2]: 54.5% (active)
- inhibition [3]: 54.1% (active)
- inhibition [4]: 1.21%

Compound: CC(=O)N1CCN(c2cc(N3CCCC3)c(F)cc2[N+](=O)[O-])CC1
- inhibition [1]: 2.68%
- inhibition [2]: 57.4% (active)
- inhibition [3]: 48.7% (active)
- inhibition [4]: -0.47%

Compound: Cc1cc(NC(=O)CSc2nc3c(sc4ccccc43)c(=O)n2CCCN2CCOCC2)n[nH]1
- inhibition [1]: 48% (active)
- inhibition [2]: 70.3% (active)
- inhibition [3]: 44.2% (active)
- inhibition [4]: -8.59%

Compound: Cn1c(CCNC(=O)c2cccs2)nnc1SCC(=O)N1CCN(c2ccccc2)CC1
- inhibition [1]: 7.98%
- inhibition [2]: 29.8%
- inhibition [3]: 28.4%
- inhibition [4]: 0.01%

Compound: COc1cc(C2c3cc4c(cc3OC(Nc3ccc(C(=O)O)cc3)C2C)OCO4)cc(OC)c1OC (stereo not drawn)
- inhibition [1]: 44.5% (active)
- inhibition [2]: 49.7% (active)
- inhibition [3]: 60.9% (active)
- inhibition [4]: 26.4%

Compound: Cc1ccc(NC(=O)COC(=O)C(NS(=O)(=O)c2ccc(Cl)cc2)C(C)O)cc1C (stereo not drawn)
- inhibition [1]: 2.25%
- inhibition [2]: 61.8% (active)
- inhibition [3]: 43.2% (active)
- inhibition [4]: -7.53%

Compound: CC(C)n1c(SCC(=O)Nc2ccc(N3CCOCC3)cc2)nnc1-c1ccco1
- inhibition [1]: 4.53%
- inhibition [2]: 55.5% (active)
- inhibition [3]: 45.7% (active)
- inhibition [4]: -2.66%

Compound: CCCCOc1ccc(Br)cc1CSC(=N)N
- inhibition [1]: 16.4%
- inhibition [2]: 103% (active)
- inhibition [3]: 62.3% (active)
- inhibition [4]: 83.2% (active)

Compound: Cc1cc(C(=O)N/N=C/c2ccc([N+](=O)[O-])o2)c(C)o1
- inhibition [1]: 9.16%
- inhibition [2]: 71.5% (active)
- inhibition [3]: 65.2% (active)
- inhibition [4]: 3.18%

Compound: Cc1c(Cl)cccc1NC(=O)CSc1nc2ncc(Cl)cc2[nH]1
- inhibition [1]: 18.2%
- inhibition [2]: 69% (active)
- inhibition [3]: 58% (active)
- inhibition [4]: 1.96%

Compound: CC(C)c1ccc(NC(=O)CSc2nc(=O)[nH]c3c2CCCC3)cc1
- inhibition [1]: 16.1%
- inhibition [2]: 58.5% (active)
- inhibition [3]: 47.3% (active)
- inhibition [4]: -10.5%

Compound: CC1CCCC(C)N1C(=O)COC(=O)Cc1ccc(F)cc1 (stereo not drawn)
- inhibition [1]: -0.44%
- inhibition [2]: 47.2% (active)
- inhibition [3]: 44.5% (active)
- inhibition [4]: 3.23%

Compound: CC(=O)Nc1ccc(NC(=O)CSc2ccc(-c3ccco3)nn2)cc1
- inhibition [1]: 16.1%
- inhibition [2]: 49.4% (active)
- inhibition [3]: 44.7% (active)
- inhibition [4]: -18.3%

Compound: O=C(CCl)Nc1cccc(Oc2cnccn2)c1
- inhibition [1]: 37.1% (active)
- inhibition [2]: 69% (active)
- inhibition [3]: 64.9% (active)
- inhibition [4]: -26.5%

Compound: CCOCc1c(C(=O)Nc2ccccc2N2CCN(C)CC2)oc2ccccc12
- inhibition [1]: 13.5%
- inhibition [2]: 70.5% (active)
- inhibition [3]: 73% (active)
- inhibition [4]: 8.89%

Compound: Cc1ccc(NC(=O)CSc2nnc(CNC(=O)c3ccco3)n2C)c(C)c1
- inhibition [1]: 6.66%
- inhibition [2]: 58.5% (active)
- inhibition [3]: 51.4% (active)
- inhibition [4]: -7.24%

Compound: O=C(COC(=O)C1CC1)NCCc1ccc(Cl)cc1
- inhibition [1]: 4.21%
- inhibition [2]: 45.3% (active)
- inhibition [3]: 39.1%
- inhibition [4]: -2.95%
